Test results reported in PubChem BioAssay.

Assay: FRG1 promoter luciferase signal modulators, primary screen, FRG1 inhibition for FSHD, cell-based, C2C12 myotubes, firefly/Renilla luciferase, luminescence (AID 1084)
Conditions: higher = more signal, called active from +8 up or from −8 down

z-score, inactive:
COCC(=C=CC[C@H](O)c1ccccc1OCCO)C[C@H](O)c1cc(Cl)cc(Cl)c1O -3.97
C=CCC(OC(C)=O)[C@@H]1[C@@H](N(Cc2ccc(-c3ccccc3)cc2)C(=O)Cc2ccc(F)cc2)c2cc(OCCCO)ccc2N1C(=O)c1ccc(-c2ccccc2)cc1 (stereo not given in full) -0.432
COCCOC(=O)N1C(=O)[C@@]2(c3cc(C#CC4=CCCCC4)ccc31)[C@H](c1ccc(O)cc1)N1[C@H](c3ccccc3)[C@H](c3ccccc3)OC(=O)[C@H]1[C@@H]2C(N)=O 0.189
O=C1O[C@H](c2ccccc2)[C@H](c2ccccc2)N2[C@H]1[C@@H](C(=O)O)[C@]1(C(=O)Nc3ccc(C#CCCO)cc31)[C@H]2c1ccc(O)cc1 0.482
O=C(NCc1ccccc1)[C@@]1(Cc2ccccc2)N=C(c2ccc(OCCCO)cc2)O[C@H]1c1ccccc1 -2.23
CCOC(=O)C[C@H]1[C@H](OC(=O)c2cc3ccccc3oc2=O)[C@@H](NC(=O)Cc2ccc(OC)cc2)c2cc(OCCCO)ccc2N1C(=O)c1ccccc1 1.57
COc1ccc([Si](C)(C)[C@H]2[C@H](CCO)O[C@@]3(C(=O)N(C)c4c(Br)cc(C)cc43)[C@@H]2C)cc1 -2.14
CN(C)C(=O)[C@@]1(Cc2ccccc2)N=C(c2ccc(OCCCO)cc2)O[C@H]1c1ccccc1N=[N+]=[N-] -1.66
CC(=O)NCCCC[C@@H]1NC(=O)[C@@H]2C[C@H](C(=O)NCCCCCCNC(=O)CS)[C@H](c3cccc(OCCO)c3)N2C1=O 0.743
CN(C)CCCNC(=O)[C@@]1(C)c2ccccc2C(=O)N(Cc2cc(F)cc(C(F)(F)F)c2)[C@H]1c1ccc(CO)cc1 -0.712
O=C1C[C@]2(c3ccc([N+](=O)[O-])cc3)C(=O)N(CCN3CCOCC3)c3cc(CO)ccc3[C@H]2N1C1CCCCC1 -1.88
COC(=O)C=C(CC(O)c1cccc(Cl)c1)OC (stereo not given) -4.2
COc1ccc(CCN2C(=O)[C@@]3(c4ccc([N+](=O)[O-])cc4)CC(=O)N(C4CCCCC4)[C@@H]3c3ccc(CO)cc32)cc1 0.912
O=C1C2C=CC(C(O)C(c3ccccc3)c3ccccc3)N(n3cnnc3)C2C(=O)N1Cc1ccccc1 (stereo not given) 0.266
O=C1c2ccccc2[C@@]2(Cc3ccccc3N(CCN3CCOCC3)C2=O)[C@H](c2ccc(CO)cc2)N1Cc1ccccc1 -0.0352
CC(C)(C)OC(=O)CC[C@]1(C(=O)NCC(O)CO)COC(c2ccc(OCCCO)cc2)=N1 (stereo not given in full) 0.555
CN1C(=O)[C@]2(Cc3ccccc3)N=C(c3ccc(OCCCO)cc3)O[C@@H]2c2ccccc21 -0.113
O=C1OCCC/C=C\[C@H]2OC34C=CCN(Cn5nnc6ccccc65)C(=O)[C@H]3N(CCO)C(=O)[C@@H]4C12 (stereo not given in full) 0.356
CC(C)C(=C=CC[C@@H](O)c1ccccc1OCCO)CCO -1.6
N#Cc1ccc(NN2C(C(O)c3c(F)cccc3Cl)C=CC3C(=O)N(c4ccccc4)C(=O)C32)cc1 (stereo not given) -1.14
COC(=O)[C@@]1(Cc2ccccc2)[C@H]2c3cc(C(=O)N4CCCC4)n(Cc4cccc5ccccc45)c3C[C@H]2CN1C(=O)c1ccccc1 -0.165
COCC(=C=CC[C@@H](O)c1ccccc1OCCO)C[C@@H](O)c1cc(Cl)cc(Cl)c1O -0.914
C=CCOC(=O)[C@@H]1[C@H]2C(=O)O[C@H](c3ccccc3)[C@H](c3ccccc3)N2[C@H](c2ccc(OCCOC(=O)[C@@H]3C[C@@H]4C(=O)N[C@@H](Cc5ccccc5)C(=O)N4[C@@H]3c3ccc(O)cc3)cc2)[C@@]12C(=O)Nc1ccc(I)cc12 1.42
C[C@@H]1ON(c2cccc(C(=O)OC(C)(C)C)c2)[C@H](c2ccc(Br)cc2)[C@H]1C(=O)N1C(=O)OC[C@H]1Cc1ccccc1 -0.295
O=C1OCCC=C[C@H]2OC34C=CCN(CCN5CCOCC5)C(=O)[C@H]3N(CCCCCCO)C(=O)[C@@H]4C12 (stereo not given in full) -0.263
C=CC[C@@]1(C(N)=O)N=C(c2ccc(OCCCO)cc2)O[C@@H]1c1ccccc1CN=[N+]=[N-] 2.94
C=CCOC(=O)[C@H]1[C@@H]2C(=O)O[C@@H](c3ccccc3)[C@@H](c3ccccc3)N2[C@@H](c2ccc(OCCOC(=O)[C@H]3C[C@H]4C(=O)N[C@@H](CC(C)C)C(=O)N4[C@H]3c3ccc(O)cc3)cc2)[C@]12C(=O)Nc1ccc(I)cc12 1.11
CCCCN1CC=CC23O[C@@H]4/C=C\CCC(C)OC(=O)C4[C@H]2C(=O)N(CCCCCO)[C@@H]3C1=O (stereo not given in full) 0.464
COc1ccc(C(O)C2C=CC3C(=O)NC(=O)C3N2Nc2ccccn2)c2ccccc12 (stereo not given) 0.87
C=C(COC)/C(=C/C[C@H](OC(=O)c1ccncc1)c1ccc(OCCO)cc1)c1cnc2ccccc2c1 1.87
C=C(C)C1C(=C)CN([C@H](CO)c2ccccc2)C1=O (stereo not given in full) 0.0392
C=CCC(OC(C)=O)[C@@H]1[C@@H](N(Cc2ccc(-c3cccc(C(F)(F)F)c3)o2)C(=O)Cc2ccc(F)cc2)c2cc(OCCCO)ccc2N1C(=O)Cc1ccc(OC)cc1 (stereo not given in full) -0.373
CC(C)c1ccc(NN2C(C(O)c3cc(C(F)(F)F)cc(C(F)(F)F)c3)C=CC3C(=O)N(c4ccccc4)C(=O)C32)cc1 (stereo not given) 0.0782
COc1ccc([Si](C)(C)[C@H]2[C@H](CCn3cc([C@H](O)c4ccccc4)nn3)O[C@@]3(C(=O)N(Cc4cccc(N5CCOC5=O)c4)c4ccccc43)[C@@H]2C)cc1 -0.955
Cc1ccc(S[C@]2(C(=O)NCC(C)C)CC(=O)N(Cc3cc(C(F)(F)F)cc(C(F)(F)F)c3)[C@@H]2c2ccc(CO)cc2I)cc1 -0.286
